# Compound activity: PubChem BioAssay, Broad Institute
# Hits are enriched below; roughly 6.7% of the tested compounds scored in any of these assays.
# C diff growth: inhibitors of Clostridium difficile growth; growth activity, negative = inhibition, % at 16 µg/mL (by protocol); actives 0.25% (n = 86,000); AID 1259249; Clostridium difficile clinical isolate growth, OD600, 24 h; stronger effect = lower value;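 active = mean growth activity at or below -80% and every replicate also at or below -80%; inconclusive = mean at or below -80% but some replicate above -80%; inactive = mean growth activity above -80%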;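 also: 0% = DMSO wells and -100% = levofloxacin 16 µg/mL wells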
# T cruzi growth-1: T. cruzi proliferation inhibition. T. cruzi beta-gal in NIH3T3, GalScreen luminescence, 90 h. AID 624255. inhibition, % at 8.34 µM. actives 5.9% (n = 77,000);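 active = mean inhibition above about 93%, with at least 55% of replicates each passing it, limit read from the data, passing the limit was not always enough; inconclusive = only one of those two conditions holds; inactive = neither condition holds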
# Pf Dd2 inh: inhibitors of Plasmodium falciparum Dd2 growth; activity change, % at 10 µM; actives 2.3% (n = 94,000); P. falciparum Dd2 growth, SYBR Green, 72 h; stronger effect = lower value; in the data active = activity change below about -80%; inconclusive = no clear call, values can overlap the other calls
# T cruzi growth-2: blocks T. cruzi growth in NIH3T3 host cells | inhibition, % at 8.35 µM | actives 72% (n = 5,600) | shares compounds with T cruzi growth-1 | T. cruzi beta-gal in NIH3T3, GalScreen luminescence, 90 h;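 active = mean replicate inhibition above about 95% and at least 55% of replicates individually reaching it, limit read from the data; inconclusive = only one of the two criteria is met; inactive = neither criterion is met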
# T cruzi growth-3: inhibitors of T. cruzi proliferation; T. cruzi beta-gal in NIH3T3, GalScreen luminescence, 90 h; shares compounds with T cruzi growth-1; actives 21% (n = 5,600); inhibition, % at 2.09 µM;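 active = mean inhibition above about 95%, with at least 55% of replicates also reaching it, limit read from the data; inconclusive = meets just one of the two conditions; inactive = meets neither condition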;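 also: plate controls were neutral control median for no effect and positive control median for full effect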
# NIH3T3 tox: cytotoxicity in mouse NIH/3T3 fibroblasts; shares compounds with T cruzi growth-1; NIH/3T3 viability, CellTiter-Glo ATP luminescence, 90 h; cytotoxicity (signal decrease), % at 8.35 µM; actives 14% (n = 5,600);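 active = mean signal decrease across replicates above about 35% based on untreated-well scatter, with enough replicates individually passing, limit read from the data; inconclusive = no rule stated though some were filed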;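 also: 0% = median of neutral control wells and 100% = median of positive control wells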
# NIH3T3 tox 2: NIH/3T3 (mouse) viability loss. NIH/3T3 viability, CellTiter-Glo ATP luminescence, 90 h. inhibition, % at 24.9 µM. actives 56% (n = 5,600). shares compounds with T cruzi growth-1;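 active = mean loss of cell viability signal at or above a set limit, and enough replicates individually reaching it; inconclusive = meets only the mean limit or only the replicate share; inactive = meets neither condition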;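 also: 0% = median of neutral control wells and 100% = median of positive control wells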
# The depositor's hits bear a star; ? = inconclusive; . = no result given.
SMILES,C diff growth,T cruzi growth-1,Pf Dd2 inh,T cruzi growth-2,T cruzi growth-3,NIH3T3 tox,NIH3T3 tox 2
C[C@H](CO)N1C[C@H](C)[C@H](CN(C)Cc2ccc(F)cc2)Oc2ncc(/C=C/c3ccccc3)cc2C1=O,26,.,-63,.,.,.,.
CC(=O)N1[C@H](CO)[C@@H]2c3ccccc3N(C(=O)c3ccccc3)C[C@@H]21,4,-6,19,.,.,.,.
C[C@H]1CN([C@@H](C)CO)C(=O)Cc2cc(NC(=O)Nc3ccc4c(c3)OCO4)ccc2O[C@@H]1CN(C)Cc1ccc(Oc2ccccc2)cc1,4,70,-36,.,.,.,.
C[C@H]1CN([C@@H](C)CO)C(=O)c2cc(NC(=O)NC3CCCCC3)ccc2O[C@H]1CN(C)Cc1ccc2c(c1)OCO2,-4,?,-2,104*,99*,?,41*
C[C@H]1CN([C@@H](C)CO)C(=O)c2cc(C#CCN(C)C)cnc2O[C@@H]1CN(C)Cc1ccccc1F,-1,52,-41,.,.,.,.
Cc1ccc(S(=O)(=O)N(C)C[C@@H]2Oc3ccc(NC(=O)c4ccncc4)cc3CC(=O)N([C@@H](C)CO)C[C@@H]2C)cc1,7,46,5,.,.,.,.
Cc1ccc(-c2ccc([C@@H]3[C@@H](CO)N4C(=O)CN(C(=O)Nc5cccc(F)c5)C[C@H]34)cc2)cc1,9,.,-3,.,.,.,.
C[C@H](CO)N1C[C@H](C)[C@H](CN(C)C(=O)Nc2ccccc2)Oc2c(NC(=O)Nc3ccccc3)cccc2C1=O,8,-24,-6,.,.,.,.
C[C@H](CO)N1C[C@H](C)[C@@H](CN(C)CC2CCCCC2)Oc2ccc(NS(=O)(=O)c3ccc(F)cc3)cc2CC1=O,-13,107*,-28,107*,89,33,104*
Cc1ccc(S(=O)(=O)N2CC[C@@H]3[C@H](CO)Nc4ccc(C#Cc5ccc(F)cc5)cc4[C@@H]32)cc1,-12,-11,-3,.,.,.,.
Cc1noc(C)c1S(=O)(=O)Nc1cccc2c1O[C@H](CN(C)Cc1ccncc1)[C@H](C)CN([C@@H](C)CO)C2=O,-3,15,23,.,.,.,.
CN(C)C(=O)C[C@@H]1C[C@H]2c3cc(NC(=O)Nc4ccc(C(F)(F)F)cc4)ccc3O[C@H]2[C@@H](CO)O1,1,-34,9,.,.,.,.
COc1ccc2c3c([nH]c2c1)[C@H](CO)N(C(=O)CN(C)C)CC31CN(CC2CCCC2)C1,1,.,-77,.,.,.,.
C[C@@H]1CN([C@@H](C)CO)S(=O)(=O)c2ccc(C#C[C@@H](C)O)cc2O[C@@H]1CN(C)Cc1ccc(-c2ccccc2)cc1,3,93,-15,.,.,.,.
O=S(=O)(c1ccc(F)cc1)N1CCCCN2[C@H](CO)[C@@H](c3ccc(-c4ccccc4)cc3)[C@@H]2C1,8,64,-3,.,.,.,.
OC[C@H]1[C@H](c2ccc(Br)cc2)[C@@H]2CN(Cc3ccccn3)CCCCN12,-1,109*,-12,?,55,3,3
C[C@H](CO)N1C[C@H](C)[C@@H](CN(C)C(=O)CCCN(C)C)OCCCC[C@H](C)Oc2ccc(NC(=O)CCCN(C)C)cc2C1=O,-2,19,36,.,.,.,.
COc1ccc(CN(C)C[C@@H]2OCCCC[C@H](C)Oc3ccc(NS(=O)(=O)c4ccc(Cl)cc4)cc3C(=O)N([C@H](C)CO)C[C@H]2C)cc1,16,?,-57,97*,110*,31,103*
CCC(=O)N1CCCCN2[C@H](CO)[C@@H](c3ccc(-c4cccnc4)cc3)[C@@H]2C1,-9,60,21,.,.,.,.
CN1c2ccc(C#Cc3cccnc3)cc2[C@H]2[C@H](CCN2S(=O)(=O)c2ccc(F)cc2)[C@H]1CO,-4,97*,?,102*,111*,37*,42*
N#C[C@@H]1[C@H](c2ccc(C3=CCCCC3)cc2)[C@H](CO)N1C(=O)Nc1ccccc1F,-5,102*,0,110*,59,-5,15
COc1ccc(-c2cn(CC[C@H]3CC[C@H](NC(=O)Cc4ccccn4)[C@@H](CO)O3)nn2)cc1,3,-53,7,.,.,.,.
C[C@@H]1CN([C@H](C)CO)C(=O)CCCn2cc(nn2)CO[C@@H]1CN(C)C(=O)Cc1ccccc1,-2,33,5,.,.,.,.
Cc1ccc(S(=O)(=O)N2CC[C@@H]3[C@@H](CO)Nc4ccc(C#Cc5cccc(F)c5)cc4[C@@H]32)cc1,8,99*,-14,101*,108*,39*,57*
C[C@@H]1CN([C@@H](C)CO)S(=O)(=O)c2ccc(C3=CCCCC3)cc2O[C@@H]1CN(C)C(=O)Nc1ccc2c(c1)OCO2,9,.,-2,.,.,.,.
